# Shown are actives, neighbours in structure and some others; about 6.5% of the full set was active somewhere.
# HT1080-NT tox = kills 2HG-producing HT-1080-NT fibrosarcoma cells; HT-1080-NT fibrosarcoma viability, CellTiter-Glo ATP luminescence, 48 h; Potency, µM (series often up to 46.1 µM), inactives show at the top dose activity, negative = less viability, actives largely listed as cytotoxic; actives 1.6% (n = 360,000); AID 686970;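 further: NT is the 2HG producing partner of a matched IDH1 knockdown line; potency means the concentration at half of the fitted maximal effect; 0% = DMSO-treated cells and -100% = media-only wells without cells; nearly all actives have a fitted effect of over 55% in size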
#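 Viability of the 2HG-overproducing fibrosarcoma line after 48 hours of compound exposure at 37 degrees C was determined by luminescence with CellTiter-Glo, and concentration-effect curves were then fitted and categorized.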
# IL1B secr inh = inflammasome signaling inhibition, IL-1 beta readout. AID 743279. THP-1 LPS/ATP IL-1B secretion, AlphaLISA, 16 h; hits give low values. actives 4.7% (n = 360,000). activity change, % at 57.5 µM; in the data active means activity change below about -50%; inconclusive means mostly about -30% to -49%; further: on the % scale 0 is the no-effect control and ±100 the full control effect
#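 THP-1 cells pretreated 1 hr with compounds (up to 57.5 uM final), then stimulated with LPS (250 ng/mL final) plus ATP (1.25 mM final); secreted IL-1B measured by AlphaLISA after 16 hr, decreased signal indicating inhibition.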
# Giardia killer = kills Giardia lamblia. Giardia lamblia trophozoite viability. activity change, % at 7.66 µM, hits read low. actives 0.15% (n = 340,000); in the data active means activity change below about -80%; inconclusive means between about -30% and that limit;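 further: parasites exposed to compound for two days anaerobically before the ATP read; on the % scale 0 is the no-effect control and ±100 the full control effect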
#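 Anaerobic 48 hrs incubation at 37 deg C of 100 trophozoites/well with test compounds; ATPLite 1-Step luminescence, 15-30 min RT, reports cellular ATP as viability.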
# TGFb inhibitor = inhibitors of TGF-b signaling. HepG2 CAGA-GFP TGF-b/SMAD3 reporter, GFP fluorescence, 18 h; TGF-beta stimulated, 500 pg/mL final. Potency, µM (titrated, usually from 46.1 µM), inactives show at the highest dose activity, negative = inhibition, usual class: inhibitors. actives 1.2% (n = 410,000). AID 588855; further: potency means the concentration at half of the fitted maximal effect; on the % scale 0 is the no-effect control and ±100 the full control effect; nearly all actives have a fitted effect of over 65% in size
#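 GFP signal (ex488/em500-530) from TGF-beta-stimulated HEPG2 CAGA-GFP cells, 500 pg/mL final, 18 h at 37 degrees C in DMEM plus 1% FBS, normalized to unstimulated and DMSO-stimulated controls.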
# HepG2 viability = HepG2 cytotoxicity, counter-screen for TGF-b inhibitors; HepG2 CAGA-GFP viability, ATP luminescence, 18 h; Potency, µM (doses to about 46.1 µM), for the others: at the top dose activity change, negative = cytotoxicity, most hits filed as cytotoxic; actives 0.76% (n = 410,000); AID 588856; further: potency means the concentration at half of the fitted maximal effect
#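 HepG2 CAGA-GFP cells (1000/well, DMEM with 1% FBS) received compound, then TGF-beta at 500 pg/mL final, and were incubated 18 hours at 37 degrees C. Viability was read by CellTiter-Glo luminescence. Media-only wells were set as complete cell-killing and DMSO as no toxicity.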
# HT1080 IDH1KD tx = HT-1080 IDH1 knockdown cell toxicity (counter line) | actives 2% (n = 360,000) | AID 686971 | HT-1080 IDH1 knockdown viability, ATP luminescence, 48 h | Potency, µM (titrated, usually from 46.1 µM), without a hit: at the top dose activity, negative = toxicity, most hits filed as cytotoxic;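 further: potency means the concentration at half of the fitted maximal effect; 0% = DMSO wells and -100% = cell-free medium wells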
#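 Luminescent ATP read-out (CellTiter-Glo, 10 min at room temperature) after 48 h compound exposure at 37 °C gave viability of IDH1-knockdown HT-1080 cells. Activity was normalised to DMSO and cell-free wells, then fitted as concentration-response curves.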
# Active calls of the source: *; ? = inconclusive; · = no result shown; [ ] = another dose, or the depositor's remark. Unless noted, the call rests on the fitted dose curve; in most records, active means well fitted curve in the direction sought with a large enough effect; inconclusive means small, poorly fitted or top-dose-only effect, or another doubt; inactive means no such curve, though single readings can be large; an effect the other way counts as inactive or inconclusive.
SMILES,HT1080-NT tox,IL1B secr inh,Giardia killer,TGFb inhibitor,HepG2 viability,HT1080 IDH1KD tx
O=C(Nc1nnc(S(=O)(=O)N2CCCCCC2)s1)c1ccccc1F,-1%,-8,-14,-23%,-20%,-10%
O=C(Cc1ccccc1)N1CCN=C1SCc1ccc([N+](=O)[O-])cc1,-4%,-55*,4,-6%,-2%,-3%
O=C(Nc1ccc2c(c1)OCCO2)C(=O)c1c[nH]c2ccccc12,7.3µM*,?,?,-14%,-11%,?
CC(C)CC(COCc1ccc(Cl)cc1)N1CCN(C(=O)c2cccc(C(F)(F)F)c2)CCC1=O (stereo not drawn),0%,-24,-26,?,-17%,-6%
O=C(NCC1CCCCC1)C1(CC2CC(c3cccc(Br)c3)=NO2)CCNCC1 (stereo not drawn),-18%,-21,-3,?,16µM*,-30%
COCC(=O)OC1CCn2c1nc1c2C(=O)C(C)=C(NC(C)=O)C1=O (stereo not drawn),7.3µM*,-1,9,?,-87%,4.6µM*
COC(=O)c1ccccc1NC(=O)c1cccc(NC(=O)c2ccc(Br)o2)c1C,13µM*,-24,6,4%,-8%,10µM*
Cc1cc(C)n(-c2nnc(C)n2/N=C/c2ccco2)n1,-3%,-8,21,17%,-20%,3%
CC(=O)/C=C\c1ccccc1OC(=O)c1cc2ccccc2oc1=O,0%,-23,-11,13%,-1%,4%
COc1ccc(NC(=O)Nc2nc3c(s2)CCCC3)cc1,5%,-52*,-25,0%,-7%,11%
CCN(CC(=O)Nc1c(F)cccc1F)C(=O)/C=C/c1ccc(S(=O)(=O)N2CCCCCC2)cc1,-15%,-58*,0,-28%,-18%,?
CN(C(=S)NC(=O)/C=C/c1ccc(F)cc1)C1CCCCC1,?,-66*,0,-23%,-20%,15%
O=C(/C=C\NCC(=O)c1ccccc1)c1ccc(F)cc1,0%[9.24 µM],14,14,?,-6%,-14%
C/C(=N\NC(=O)c1ccc(NS(=O)(=O)c2cccs2)cc1)c1ccccn1,?,-4,37,1%,-73%,?
O=C(NCc1ccncc1)c1ccc(N2CCCC2)c([N+](=O)[O-])c1,-16%,-3,-20,3%,0%,5%
COC(=O)c1ccc(S(=O)(=O)N2Cc3ccccc3C2)cc1,3%,33,12,5%,6%,0%
Cc1cc(Nc2ccc([N+](=O)[O-])cc2)c2ccccc2n1,?,-80*,-4,?,-65%,?
CCN1CCOC(=O)C1CC(=O)Nc1ccccc1C(F)(F)F (stereo not drawn),·,·,·,?,-50%,·
CCOCCCNCC(O)c1ccccc1 (stereo not drawn),6%,13,-2,1%,29%,1%
CCn1c(C(=O)NCCc2ccc(OC)c(OC)c2)cc2sc(Cl)cc21,·,·,·,?,-21%,·
O=C1/C(=C/c2ccc(N3CCCC3)cc2)NC(=S)N1C1CC1,6.3µM*,-77*,10,43%,-26%,7.9µM*
CN1N=C(C(C)(C)C)CC1=O,?,·,2,?,-156%,18µM*
COc1ccc(C(=O)C2CCN(C(=S)NCC3CCCO3)CC2)cc1 (stereo not drawn),2%,-6,-3,-15%,-37%,-13%
O=C(NC1CCN(Cc2ccc(Cl)cc2Cl)CC1)c1ccccc1,3%,-50*,-4,0%,-13%,1%
O=C(Nc1cccc(Br)c1)Nc1nc2c(s1)CCCCCC2,·,·,·,11µM*,-18%,·
SMILES,HT1080-NT tox,IL1B secr inh,Giardia killer,TGFb inhibitor,HepG2 viability,HT1080 IDH1KD tx
CCCCCC(=O)Nc1ccc(-c2csc(C)n2)cc1,20%,8,-7,1%,-1%,11%
Cc1c(C)c2cc3c(C)coc3cc2oc1=O,2%,-51*,-12,-2%,-8%,13%
CCc1noc(C)c1C(=O)OC(C)C(=O)c1c(C)[nH]c2ccccc12 (stereo not drawn),-12%,-6,3,1%,-28%,-18%
NNC(=O)c1oc2ccccc2c1-n1cccc1,4.6µM*,71,-1,?,5%,4.1µM*
Cc1ccc(Sc2ncccc2C(=O)O)cc1C,3%,30,1,3%,5%,4%
CCC(C)NCCOc1ccc(C(C)(C)c2ccccc2)cc1 (stereo not drawn),18µM*,-66*,-8,-3%,-20%,?
CCOc1cccc(/C=N/Nc2nc(N3CCCC3)nc(N3CCCC3)n2)c1O,24%,-108*,2,7%,16%,2%
Cc1ccc2nc(Cc3ccc(N)cc3)[nH]c2c1,6%,-2,-6,5%,-7%,3%
O=C1c2ccccc2C(=O)N1CN(C(=O)COc1ccccc1)c1ccc(F)cc1,6%,-9,21,8%,8%,6%
ON=C1c2ccccc2-c2ccccc21,10%,-17,-28,?,-33%,22%
Cc1ccc(NC(=O)c2c(C)oc3ccc(O)c(CN4CCN(Cc5ccccc5)CC4)c23)cc1,·,·,·,?,-47%,·
Clc1ccc2nc(COc3ccccc3)[nH]c2c1,13µM*,-23,11,-9%,-9%,8.2µM*
NS(=O)(=O)c1ccc(N/N=C/c2cn(-c3ccccc3)nc2-c2cccs2)c([N+](=O)[O-])c1,?,11,14,?,-61%,7.3µM*
CCCCCN(C(=O)CCC(=O)OC(C)C(=O)c1ccccc1)c1c(N)n(CCCC)c(=O)[nH]c1=O (stereo not drawn),1%,5,-13,13%,-30%,4%
COc1cccc(-c2cc3nc(NCCCN(C)C)n(C)c(=O)c3s2)c1,?,-63*,·,?,-78%,?
